Rows were chosen to be rich in hits. Some 4.2% of all compounds tested hit in one or more screens of this group.
AHR act: human AHR activation; P35869; AHR-responsive luciferase reporter cells, luminescence; activation, % at 5 µM; 320,000 tested, 2.5% active; AID 2796; in the data active = activation above about 47%;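 note: 0% = vehicle wells and 100% = reference agonist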
Target sequence (P35869 whole entry, looked up): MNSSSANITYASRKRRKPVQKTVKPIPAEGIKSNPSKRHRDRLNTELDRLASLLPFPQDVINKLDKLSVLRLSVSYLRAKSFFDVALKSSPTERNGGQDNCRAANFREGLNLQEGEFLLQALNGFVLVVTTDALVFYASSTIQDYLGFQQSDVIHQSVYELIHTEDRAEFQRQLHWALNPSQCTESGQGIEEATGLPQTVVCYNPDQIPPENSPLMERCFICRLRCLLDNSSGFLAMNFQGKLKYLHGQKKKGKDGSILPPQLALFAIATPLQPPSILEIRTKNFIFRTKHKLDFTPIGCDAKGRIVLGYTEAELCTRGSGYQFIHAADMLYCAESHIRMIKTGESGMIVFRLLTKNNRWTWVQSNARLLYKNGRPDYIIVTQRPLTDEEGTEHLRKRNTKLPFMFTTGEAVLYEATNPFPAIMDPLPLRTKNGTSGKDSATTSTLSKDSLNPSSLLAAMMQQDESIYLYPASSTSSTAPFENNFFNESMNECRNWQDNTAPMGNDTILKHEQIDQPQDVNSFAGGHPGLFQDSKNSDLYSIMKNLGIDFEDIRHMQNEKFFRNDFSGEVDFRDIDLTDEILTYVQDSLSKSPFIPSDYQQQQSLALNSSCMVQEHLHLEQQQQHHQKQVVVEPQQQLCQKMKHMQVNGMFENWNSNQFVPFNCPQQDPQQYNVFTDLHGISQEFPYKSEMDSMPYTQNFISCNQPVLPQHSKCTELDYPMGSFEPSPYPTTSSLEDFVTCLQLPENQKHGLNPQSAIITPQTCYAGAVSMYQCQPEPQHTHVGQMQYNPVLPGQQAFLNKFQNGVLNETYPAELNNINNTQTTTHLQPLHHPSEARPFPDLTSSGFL
Wnt act: activators of Wnt/beta-catenin signaling; 300,000 tested, 1.2% active; AID 743398; Wnt/beta-catenin reporter cell assay, activator, plate reader; activation, % at 9.35 µM; in the data active = activation above about 30%, passing the limit was not always enough; inconclusive = no clear call, values can overlap the other calls;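 note: 0% = neutral control wells and 100% = positive control wells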
esBAF inh: inhibitors of esBAF chromatin remodeling in mouse ES cells. Bmi1-luciferase knock-in reporter, 24 h; 100% = twice the neutral-well signal. reporter increase, % at 12.5 µM. 350,000 tested, 2% active. AID 602393; in the data active = activation above about 40%; inconclusive = no clear call, values can overlap the other calls;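 note: 0% = median of the plate's neutral control wells and 100% = double that signal; a rise in the Bmi1 reporter signal indicates esBAF inhibition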
MITF TRPM1 HTS: MITF TRPM1 promoter activation in melanoma cells | activation, % at 12.5 µM | SK-MEL-5 TRPM1-promoter luciferase, 24 h; % of positive control, neutral wells = 0 | 300,000 tested, 0.75% active;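 active = mean activation of at least 80% with every replicate also reaching 80%; inconclusive = mean reaches 80% but some replicate falls short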;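 note: 0% = neutral control wells and 100% = parthenolide positive control wells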
FXN GAA850 act: activators of GAA850 frataxin (FXN) promoter. HEK293 lucGAA850 FXN promoter luciferase reporter, 24 h; percent of 10 µM SAHA response. activation, % at 6 µM. 360,000 tested, 0.56% active. AID 540364;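 active = activation above the average of all compounds screened plus 3 SD, cutoff fixed separately per campaign, cut at about 7.5% in these data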;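 note: 0% = DMSO wells and 100% = 10 µM SAHA wells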
* = called active by the depositor; ? = inconclusive; . = no result shown.

SMILES | AHR act | Wnt act | esBAF inh | MITF TRPM1 HTS | FXN GAA850 act
Cc1ccc(OCCn2cnc3ccccc3c2=O)c([N+](=O)[O-])c1 | 12.2 | 40.9* | 91.6* | 61.2 | 4.9
O=C(NCc1ccccc1)C(c1cccs1)N(C(=O)c1csnn1)C1CC1 (stereo not given) | 3.6 | . | 11.0 | -4.0 | 2.1
C[C@@H]1CCCCO[C@H](CN(C)Cc2ccc3c(c2)OCO3)[C@@H](C)CN([C@@H](C)CO)C(=O)c2cc(NC(=O)c3ccccc3)ccc2O1 | . | . | -0.9 | . | .
COc1cc(C)ccc1OCc1cc(C(=O)N2CCCCCCC2)no1 | 25.5 | 20.2 | 55.4* | 63.3 | 2.7
Fc1c(F)c(F)c(/C=N/NC(=S)Nc2cccnc2)c(F)c1F | 70.7* | -1.0 | -16.5 | -5.0 | 2.5
O=C(NN=C1CCCCCC1)c1ccc2c(c1)OCO2 | 30.7 | -6.6 | 54.2* | 18.8 | 0.5
COC(=O)CCNC(=O)c1ccc2nc(Cc3ccc(OC)cc3)oc2c1 | -1.6 | 6.4 | 2.8 | 4.2 | -1.2
CCOc1ccc(/C=N/NC(=O)c2cc3c(OC)cc(OC)c(OC)c3[nH]2)cc1 | 48.3* | -0.6 | -3.9 | 1.9 | -1.7
CO[C@@H]1CN(C)C(=O)c2cc(NC(=O)c3ccc4c(c3)OCO4)ccc2OC[C@@H](C)NC[C@@H]1C | . | . | -5.2 | . | .
CC(C)=CCC/C(C)=C/COc1c2occc2cc2ccc(=O)oc12 | 69.3* | -1.1 | -1.2 | 12.6 | 0.5
N#Cc1c(N2CCCC2)nc(N)c2c(N)nc(N3CCCC3)cc12 | 44.8 | . | 69.1* | 0.0 | -0.5
COc1ccccc1NC(=O)N[C@H]1CC[C@H](CCNS(=O)(=O)c2ccc(F)cc2)O[C@@H]1CO | . | . | 1.9 | . | .
Cc1cc2ncn(C(=O)N3CCCCC3)c2cc1C | 2.0 | 0.3 | 24.3 | 31.4 | 1.8
CO[C@H]1CN(C)C(=O)c2ccc(NC(=O)Nc3ccc(Cl)cc3)cc2OC[C@@H](C)N(C(=O)Nc2c(C)noc2C)C[C@@H]1C | . | . | -3.0 | . | .
C[C@H]1CN([C@@H](C)CO)C(=O)c2cc(C#CCc3ccccc3)cnc2O[C@@H]1CN(C)CC1CCCC1 | . | . | -6.7 | . | .
Cc1cc2cc3c(cc2nc1SCC(=O)Nc1nc(C)c(C)s1)OCO3 | 91.8* | -4.1 | -7.3 | -17.8 | 1.6
CCOC(=O)c1csc(NC(=O)c2cccs2)n1 | 1.2 | 37.2* | 52.6* | 95.2* | 1.7
CCC(=O)N1CCN(c2nc3ccc(Br)cc3s2)CC1 | -6.7 | 20.4 | 74.8* | 70.7 | 5.3
c1ccc(CSc2ccc(-c3ccc4c(c3)OCO4)nn2)cc1 | 73.6* | 34.7* | . | 89.5* | 3.7
CC(=O)Nc1ccc(C(=O)COC(=O)C2CC2)c(F)c1 | . | 38.1* | 39.7 | 125.8* | 3.0
Cc1ccc2cc(/C=N/Nc3nc4ccccc4[nH]3)c(Cl)nc2c1 | . | . | . | 13.6 | 4.9
Oc1ccc(/C=N/Nc2ccc3ccccc3c2)c(O)c1 | 60.9* | 4.8 | 9.1 | 2.8 | 0.4
Oc1ccc(NCc2ccccc2OCc2ccccc2F)cc1 | 8.4 | -0.8 | 15.0 | . | 1.1
CNC[C@H]1OCCCC[C@H](C)Oc2ccc(NC(=O)Nc3c(C)noc3C)cc2C(=O)N([C@@H](C)CO)C[C@H]1C | . | . | 1.8 | . | .
O=C(/C=C/c1cccc(Cl)c1)Nc1ncccn1 | 64.1* | . | . | 44.1 | 1.4
SMILES | AHR act | Wnt act | esBAF inh | MITF TRPM1 HTS | FXN GAA850 act
Cc1nc2ccccc2n1CCc1ccccc1 | 0.9 | 0.1 | 6.7 | 5.2 | 1.2
O/N=C\c1ccc(-c2ccccc2)o1 | 5.9 | -0.3 | 55.3* | 37.0 | 4.4
Cc1n[nH]c(=S)n1/N=C/c1ccccc1OCc1ccc(Cl)cc1Cl | 48.6* | . | . | 0.0 | 2.6
CCC(=O)Nc1nc2c(OC)ccc(C)c2s1 | 33.8 | -4.9 | -2.7 | . | 1.3
CN1CCN(C(=O)C[C@@H]2CC[C@H]3[C@@H](COC[C@@H](O)CN3C(=O)c3ccc(F)cc3)O2)CC1 | . | . | 4.7 | . | .
Cc1ccsc1/C=N/NC(=O)CO | 1.6 | 18.9 | . | -12.5 | 1.7
C[C@@H]1CCCCO[C@H](CN(C)S(=O)(=O)c2ccc(F)cc2)[C@@H](C)CN([C@@H](C)CO)C(=O)c2cc(NS(=O)(=O)c3ccc(Cl)cc3)ccc2O1 | . | . | -1.3 | . | .
CCOc1ccccc1N=CC1=C(O)CC(c2ccccc2)CC1=O (stereo not given) | 20.1 | -2.2 | 5.1 | -6.0 | 1.6
O=C(Cc1ccccn1)NCC[C@H]1CC[C@H](NC(=O)CN2CCOCC2)[C@H](CO)O1 | . | . | 0.1 | . | .
CC(OC(=O)c1ccco1)C(=O)Nc1nc(-c2ccccc2)cs1 (stereo not given) | 2.5 | 7.3 | 47.9* | 89.5* | 2.6
CC(=O)Nc1ccc(-c2ccccc2)s1 | 1.2 | . | -10.1 | 1.8 | 1.9

Screening results as filed in PubChem.
